Bioassay records as filed in PubChem.
p53null 32C tox: selectivity test: cytotoxicity in p53 null cells, permissive temperature. Potency, µM (highest dose often 46.1 µM), usual class: cytotoxic. H1299-neo p53 null cells, ATP luminescence, 24 h, 32C. AID 903. 0.62% of 55,000 active; note: nearly all actives have a fitted effect of over 55% in size
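We seeded p53-null H1299-neo cells, incubated them overnight at 37C, and added compounds across a range up to 46 uM. After 24 hours at 32C, ATP reagent was applied for 20 min at room temperature and luminescence recorded.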
SKOV3 invasion: ovarian cancer metastasis inhibition, 3D TME model; SKOV3ip1-GFP adhesion/invasion on 3D omental model, fluorescence; Potency, µM (top dose mostly 45.8 µM), most hits filed as inhibitors; 0.1% of 46,000 active; note: nearly all actives have a fitted effect of over 65% in size
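A 3D layer of primary human omental fibroblasts, mesothelial cells, fibronectin and collagen I, grown 48 hr, received SKOV3ip1-GFP cells in serum-free medium plus compounds at 0.36-46 umol/L. After 2 hr RT and 16 hr 37 C, fixed adherent GFP cells were counted; normalized to DMSO and tomatine.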
PMP22 txn prim: PMP22 gene transcription modulation; S16 Pmp22-F2sN Schwann cells, FLuc/NLuc coincidence luminescence, 24 h; Potency, µM (top dose mostly 57.5 µM), hits mostly inhibitors; 2% of 43,000 active; AID 1508649; active = clear falling dose curves in both reporters; inconclusive = both reporters move, but less clearly or upward; inactive = either reporter flat; the % is the NLuc reporter signal
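S16 Schwann cells carrying FLuc/NLuc coincidence reporter in the Pmp22 3' UTR treated with compound 24 h at 37C; FLuc then NLuc luminescence read sequentially by dual-luciferase reagents.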
mTORC1 inh: inhibitors of mTORC1 signaling in Tsc2-/- p53-/- MEF cells. Tsc2-/- p53-/- MEF, phospho-rpS6 immunofluorescence/PI, 24 h. 0.78% of 44,000 active. Potency, µM (top dose mostly 38.3 µM), usual class: inhibitors; note: nearly all actives have a fitted effect of over 50% in size
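Compounds act on Tsc2-/-, p53-/- fibroblasts carrying an empty vector for 24 h before fixation and dual staining for phospho-S6 and DNA (propidium iodide). Values are percentages of cells above a rapamycin-defined pS6/PI threshold.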
S16 F2sN tox: toxic to S16 Pmp22-F2sN Schwann cells | 0.48% of 43,000 active | Potency, µM (series often up to 57.5 µM), usual class: cytotoxic | AID 1508642 | S16 Pmp22-F2sN Schwann cells viability, CellTiter-Glo, 24 h; note: nearly all actives have a fitted effect of over 65% in size
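S16 Pmp22-F2sN Schwann cells (500-1,000/well) in phenol-red-free DMEM with 10% FBS received 23 nL compound by pin tool for 24 h at 37 °C. Viability was then read as CellTiter-Glo luminescence after 15 min at room temperature.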
p53null 39C kill: kills p53 null cells at the nonpermissive temperature | H1299 p53-null (neo) cells, 39C, ATPlite viability, 24 h | Potency, µM (titrated, usually from 46.1 µM), hits mostly cytotoxic | 0.97% of 55,000 active | AID 904; note: nearly all actives have a fitted effect of over 50% in size
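Luminescent ATP signal reported cell survival after H1299 lines (neo, p53 null; or p53 A138V) received up to 46 uM compound and 24 hr incubation at 39C.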
Large screens that a line does not name were inactive. Rows were chosen to be rich in hits. Some 3% of all compounds tested hit in one or more screens of this group. Unless noted, calls come from the whole dose curve; as a rule, active = well fitted curve in the direction sought with a large enough effect; inconclusive = small, poorly fitted or top-dose-only effect, or another doubt; inactive = no such curve, though single readings can be large; an effect the other way counts as inactive or inconclusive.

CC(=CC(=O)Nc1ccccc1C(=O)O)c1ccc2ccccc2c1	none (no result: p53null 32C tox, PMP22 txn prim, mTORC1 inh, S16 F2sN tox, p53null 39C kill)
Cc1cc(S(=O)(=O)Nc2ccc(O)c(Sc3nc4ccccc4s3)c2)ccc1Cl	PMP22 txn prim inconclusive, S16 F2sN tox inconclusive
COc1ccc(S(=O)(=O)NCC(c2cccs2)S(=O)(=O)c2ccc(C)cc2)cc1F (stereo unspecified)	PMP22 txn prim inconclusive, S16 F2sN tox inconclusive
N#C[C@H]1C[C@H]2C[C@@H]2N1C(=O)[C@@H](N)C12CC3CC(CC(O)(C3)C1)C2	none (no result: p53null 32C tox, PMP22 txn prim, mTORC1 inh, S16 F2sN tox, p53null 39C kill)
O=C1CSC(=O)N1C(CCc1ccncc1)COc1ccc(-c2cccc([N+](=O)[O-])c2)cc1 (stereo unspecified)	none (no result: p53null 32C tox, PMP22 txn prim, mTORC1 inh, S16 F2sN tox, p53null 39C kill)
Cc1ccc(C2c3c(-c4ccccc4O)n[nH]c3C(=O)N2CCc2ccccc2)cc1 (stereo unspecified)	SKOV3 invasion inconclusive, PMP22 txn prim inconclusive, mTORC1 inh 16µM, p53null 39C kill inconclusive
CNC(=O)CN1CCC(Oc2cc3c(Nc4cccc(Cl)c4F)ncnc3cc2OC)CC1	none (no result: p53null 32C tox, PMP22 txn prim, mTORC1 inh, S16 F2sN tox, p53null 39C kill)
COc1ccc2nc3sc(C(=O)Nc4cc(Cl)c(OC)cc4OC)cc3cc2c1	p53null 39C kill 10µM
CC(C)OCCCN1C(=O)c2[nH]nc(-c3ccccc3O)c2C1c1ccc(OCc2ccccc2)cc1 (stereo unspecified)	SKOV3 invasion inconclusive, PMP22 txn prim inconclusive, mTORC1 inh inconclusive, S16 F2sN tox inconclusive, p53null 39C kill 13µM
O=C(Cn1c(-c2cccs2)cc2ccccc21)NCCCN1CCN(c2ccccc2F)CC1	SKOV3 invasion inconclusive, PMP22 txn prim inconclusive, S16 F2sN tox inconclusive
CC(C)(C)c1ccc(S(=O)(=O)N2CCC(c3ccncc3)CC2)cc1	p53null 32C tox inconclusive, PMP22 txn prim inconclusive, mTORC1 inh 18µM, S16 F2sN tox inconclusive, p53null 39C kill inconclusive
CCOc1cc2ncc(C#N)c(Nc3ccc(OCc4ccccn4)c(Cl)c3)c2cc1NC(=O)C=CCN(C)C	none (no result: p53null 32C tox, PMP22 txn prim, mTORC1 inh, S16 F2sN tox, p53null 39C kill)
COc1ccc(C2CC(=O)c3cc(-c4nc(-c5ccc(Cl)cc5)cs4)c(=O)[nH]c3C2)cc1 (stereo unspecified)	PMP22 txn prim inconclusive
N#CC1=C2SCN(C3CCCCC3)CN2C(=O)CC1c1ccc(Cl)cc1 (stereo unspecified)	PMP22 txn prim inconclusive
Cc1ccc(C(C)C)c(OCC(=O)Nc2cc(-c3nc4ccccc4[nH]3)ccc2C)c1	p53null 32C tox inconclusive, PMP22 txn prim inconclusive, mTORC1 inh 13.1µM, S16 F2sN tox inconclusive, p53null 39C kill 7.94µM
COc1ccccc1NC(=O)C1=C(C)Nc2nc(SCc3cc(C)ccc3C)nn2C1c1ccccc1 (stereo unspecified)	PMP22 txn prim 17µM, S16 F2sN tox 10µM
Cc1ccc(C(Nc2ccccn2)c2ccc3cccnc3c2O)cc1 (stereo unspecified)	p53null 32C tox inconclusive, PMP22 txn prim inconclusive, S16 F2sN tox 32µM, p53null 39C kill 4µM
Cc1oc(-c2cccc(Cl)c2)nc1CN1CCCC(C(=O)NCCc2ccc(Cl)cc2)C1 (stereo unspecified)	PMP22 txn prim inconclusive, S16 F2sN tox inconclusive, p53null 39C kill 20µM
C[C@H](NC(=O)C(=O)Nc1ccccc1C(C)(C)C)C(=O)N[C@@H](CC(=O)O)C(=O)COc1c(F)c(F)cc(F)c1F	none (no result: p53null 32C tox, PMP22 txn prim, mTORC1 inh, S16 F2sN tox, p53null 39C kill)
Cc1ccc(S(=O)(=O)C(CNS(=O)(=O)c2cc(F)ccc2F)c2cccs2)cc1 (stereo unspecified)	PMP22 txn prim inconclusive, S16 F2sN tox 20µM, p53null 39C kill inconclusive
CC(C)(C)n1ncc2c(=O)n(CC(=O)c3ccccc3)cnc21	p53null 39C kill 13µM (no result: SKOV3 invasion, PMP22 txn prim, mTORC1 inh, S16 F2sN tox)
Cn1c(=O)c2c(nc(NCc3ccccc3)n2Cc2ccccc2)n(C)c1=O	PMP22 txn prim 13.4µM, S16 F2sN tox inconclusive
COC(=O)c1ccc(-c2nc3cc(N)ccc3o2)cc1	p53null 32C tox inconclusive (no result: SKOV3 invasion, PMP22 txn prim, mTORC1 inh, S16 F2sN tox)
O=S(=O)(NCC(c1ccco1)S(=O)(=O)c1cccs1)c1ccccc1 (stereo unspecified)	PMP22 txn prim inconclusive, S16 F2sN tox 32µM
CCOCCCNC(=O)c1cc2c(=O)n(C)c3ccccc3c2n1C	PMP22 txn prim inconclusive
COc1ccc(NC(=O)Cn2c(=O)c3cccn3c3ccccc32)cc1	none
O=C(CC1(O)C(=O)N(CCc2ccccc2)c2ccc(Br)cc21)c1ccccc1O (stereo unspecified)	PMP22 txn prim inconclusive, mTORC1 inh 18.5µM, S16 F2sN tox inconclusive, p53null 39C kill inconclusive
CC(C)c1ccc(-c2noc(SCC(=O)N3CCCCC3)n2)cc1	p53null 32C tox 13µM, PMP22 txn prim inconclusive, p53null 39C kill inconclusive
COc1ccc(S(=O)(=O)NCC(c2ccco2)S(=O)(=O)c2ccc(C)cc2)cc1C (stereo unspecified)	PMP22 txn prim inconclusive, S16 F2sN tox inconclusive
Cc1cccc(OC(=O)c2cc(-c3ccc4c(c3)OCCO4)on2)c1C	p53null 32C tox 16µM, p53null 39C kill 32µM
COC(=O)CN(c1ccccc1)S(=O)(=O)c1ccc(F)cc1	none (no result: SKOV3 invasion, PMP22 txn prim, mTORC1 inh, S16 F2sN tox)
CC(C)(C)c1ccc(/C=C/C(=O)Nc2ccc(S(N)(=O)=O)cc2)cc1	p53null 32C tox 25µM, PMP22 txn prim inconclusive, S16 F2sN tox inconclusive, p53null 39C kill inconclusive
CCN1CCN(CCCNC(=O)c2cc3c(s2)-c2c(C)cccc2OC3)CC1	PMP22 txn prim inconclusive, mTORC1 inh inconclusive, S16 F2sN tox 25µM, p53null 39C kill inconclusive
